Here are results for 27 compounds from PubChem BioAssay (EPA / NIEHS).

“And” between values parts separate entries of the source, which are not always exact repeats. Identical values can stand only once. Results filed as inconclusive are left out. The source made the active and inactive calls. Rule for the calls: active = hit-call score of the fitted dose curve at least 0.9, where 1 is the maximum; inconclusive = response in the unintended direction; inactive = score below 0.9.

In general, AC50 refers to the midpoint of the concentration-response curve, whichever way the signal moves.

Sequence of Estrogen receptor (Homo sapiens) (P03372 whole entry, looked up): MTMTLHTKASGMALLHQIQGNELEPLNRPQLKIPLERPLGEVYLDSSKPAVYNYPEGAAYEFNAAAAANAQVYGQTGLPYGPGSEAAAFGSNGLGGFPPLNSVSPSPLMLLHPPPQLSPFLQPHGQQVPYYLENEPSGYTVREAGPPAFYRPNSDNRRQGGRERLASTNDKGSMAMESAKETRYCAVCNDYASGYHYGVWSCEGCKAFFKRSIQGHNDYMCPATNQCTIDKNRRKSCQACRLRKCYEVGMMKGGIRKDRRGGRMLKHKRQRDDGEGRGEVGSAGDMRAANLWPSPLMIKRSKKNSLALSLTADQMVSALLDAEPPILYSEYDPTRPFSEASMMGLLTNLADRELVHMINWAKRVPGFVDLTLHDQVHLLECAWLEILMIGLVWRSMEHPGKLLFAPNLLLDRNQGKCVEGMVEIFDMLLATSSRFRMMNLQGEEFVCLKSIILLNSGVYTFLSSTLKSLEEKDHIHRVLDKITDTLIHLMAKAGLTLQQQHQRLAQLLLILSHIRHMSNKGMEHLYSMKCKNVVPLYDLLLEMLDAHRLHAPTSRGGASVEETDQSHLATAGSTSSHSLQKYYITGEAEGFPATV
Sequence of mouse Estrogen Receptor alpha (Era), Esr1 (gene 13982) (P19785 whole entry, looked up): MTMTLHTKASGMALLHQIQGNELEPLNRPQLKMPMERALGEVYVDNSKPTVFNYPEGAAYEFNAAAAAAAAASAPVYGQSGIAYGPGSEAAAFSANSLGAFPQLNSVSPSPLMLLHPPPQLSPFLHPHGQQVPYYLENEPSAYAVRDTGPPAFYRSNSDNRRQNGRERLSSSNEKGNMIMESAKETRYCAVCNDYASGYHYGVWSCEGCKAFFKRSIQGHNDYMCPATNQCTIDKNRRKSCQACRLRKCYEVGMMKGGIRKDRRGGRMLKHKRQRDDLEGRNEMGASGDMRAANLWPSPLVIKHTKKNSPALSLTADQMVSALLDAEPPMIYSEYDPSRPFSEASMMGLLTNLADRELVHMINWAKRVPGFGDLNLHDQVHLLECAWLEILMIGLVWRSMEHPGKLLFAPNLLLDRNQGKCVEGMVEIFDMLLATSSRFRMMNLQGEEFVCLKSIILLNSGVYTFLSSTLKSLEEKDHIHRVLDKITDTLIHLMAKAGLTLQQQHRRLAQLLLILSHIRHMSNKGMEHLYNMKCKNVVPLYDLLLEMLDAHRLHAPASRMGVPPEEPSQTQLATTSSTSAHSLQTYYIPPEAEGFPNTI
Sequence of human Norepinephrine Transporter (NET), SLC6A2 (gene 6530) (P23975 whole entry, looked up): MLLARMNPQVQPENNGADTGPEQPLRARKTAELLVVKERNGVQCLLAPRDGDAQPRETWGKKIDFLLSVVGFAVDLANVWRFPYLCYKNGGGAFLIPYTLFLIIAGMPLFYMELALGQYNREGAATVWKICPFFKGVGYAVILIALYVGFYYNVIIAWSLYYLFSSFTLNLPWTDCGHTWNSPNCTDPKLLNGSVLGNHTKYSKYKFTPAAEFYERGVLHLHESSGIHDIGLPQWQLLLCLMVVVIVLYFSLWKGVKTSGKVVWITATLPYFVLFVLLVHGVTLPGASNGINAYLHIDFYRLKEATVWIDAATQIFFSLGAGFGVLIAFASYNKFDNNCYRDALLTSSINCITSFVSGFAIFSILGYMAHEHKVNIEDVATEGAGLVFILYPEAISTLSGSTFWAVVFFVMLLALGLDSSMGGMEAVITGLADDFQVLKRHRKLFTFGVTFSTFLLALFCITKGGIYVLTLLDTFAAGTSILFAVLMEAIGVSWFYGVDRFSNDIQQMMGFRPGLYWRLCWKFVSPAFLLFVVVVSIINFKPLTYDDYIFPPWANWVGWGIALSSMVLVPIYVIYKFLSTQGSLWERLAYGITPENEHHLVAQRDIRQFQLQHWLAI
Sequence of Estrogen receptor beta (Homo sapiens) (Q92731 whole entry, looked up, the tested form may be a part): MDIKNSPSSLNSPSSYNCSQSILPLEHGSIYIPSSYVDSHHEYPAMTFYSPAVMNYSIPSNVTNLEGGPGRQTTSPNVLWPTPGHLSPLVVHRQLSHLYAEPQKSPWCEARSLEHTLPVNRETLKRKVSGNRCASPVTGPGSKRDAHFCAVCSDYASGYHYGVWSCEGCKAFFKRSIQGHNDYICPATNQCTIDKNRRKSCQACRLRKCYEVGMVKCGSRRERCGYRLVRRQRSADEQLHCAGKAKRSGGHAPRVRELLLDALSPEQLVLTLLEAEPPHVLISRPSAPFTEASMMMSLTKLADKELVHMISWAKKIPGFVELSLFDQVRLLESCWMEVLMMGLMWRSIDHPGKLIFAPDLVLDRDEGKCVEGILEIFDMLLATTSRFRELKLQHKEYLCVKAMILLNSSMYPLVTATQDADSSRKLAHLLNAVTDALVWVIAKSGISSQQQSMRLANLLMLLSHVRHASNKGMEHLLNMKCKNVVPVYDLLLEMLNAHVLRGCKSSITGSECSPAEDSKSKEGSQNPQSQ

One test addresses human Norepinephrine Transporter (NET), SLC6A2 (gene 6530) (UniProt P23975). Put plainly: NVS_TR_hNET: NovaScreen (NVS) Transporter Assay for human Norepinephrine Transporter (NET) (AID 2283377).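 For AC50: displacement of radioligand from human NET seen as loss of scintillation signal.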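 Note: cell-free membrane protein extracted from CHO cells expressing human NET.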 The procedure, abridged: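 Single-concentration duplicate screen at 25 uM, then concentration-response for actives; displacement of specific radioligand from human NET in CHO membrane extracts, filter-based scintillation detection at 1 h relative to DMSO.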
For the compound `CC(C)NCC(O)c1ccc(O)c(O)c1` (stereo unspecified), the call was inactive.
Take `CN(C)C(=O)NC1(c2ccccc2)CCN(CCC[C@]2(c3ccc(Cl)c(Cl)c3)CCCN(C(=O)c3ccccc3)C2)CC1`: the half-maximal activity concentration (AC50) was 0.124 µM (active).
For `CN(C)C(=O)NC1(c2ccccc2)CCN(CC[C@@]2(c3ccc(F)c(F)c3)CN(C(=O)c3ccccc3)CCO2)CC1`, the result was inactive.
Turning to `S=c1[nH]c2ccccc2s1`, the AC50 was 13.6 µM (active).
With `CCC(C)N(C)C(=O)c1cc2ccccc2c(-c2ccccc2Cl)n1` (stereo unspecified), the AC50 is 6.81 µM (active).
For the compound `Cc1ccc(-c2cc(C(F)(F)F)nn2-c2ccc(S(N)(=O)=O)cc2)cc1`, the AC50 was 6.38 µM (active).
With `O=C(N[C@@H](c1ccccc1)[C@@H]1CCCCN1)c1cccc(C(F)(F)F)c1Cl`, the AC50 is 8.04 µM (active).
Turning to `COC(=O)[C@H]1[C@H]2C[C@@H]3c4[nH]c5cc(OC)ccc5c4CCN3C[C@H]2C[C@@H](OC(=O)c2cc(OC)c(OC)c(OC)c2)[C@@H]1OC`, the AC50 was 5.72 µM (active).
As for `CCCCCCCCCCCCCCOS(=O)(=O)O`, the AC50 is 37.7 µM (active).
Take `CCc1nc(N)nc(N)c1-c1ccc(Cl)cc1`: the concentration at half-maximal activity (AC50) was 2.23 µM (active).
Consider `COc1ccc(OC(F)(F)F)cc1CN[C@H]1CCCN[C@H]1c1ccccc1`, for which the AC50 is 11.1 µM (active).
In the case of `NC(=Nc1ccccc1)Nc1ccccc1`, the compound was called inactive.
As for `CSc1ccc(Oc2ccc(S(N)(=O)=O)cc2CN(C)C)cc1C`, the AC50 was 4.12 µM (active).

The next test concerns the target mouse Estrogen Receptor alpha (Era), Esr1 (gene 13982) (UniProt P19785). The test is described as follows: NVS_NR_mERa: NovaScreen (NVS) Nuclear Receptor Binding Assay for mouse Estrogen Receptor alpha (Era) (AID 2283378).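 Note: hit means loss of bound radioligand signal relative to DMSO.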 In short, it runs like this:
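Extracted mouse Era incubated with tritiated or iodinated radioligand plus test chemical, 18 h. Bound fraction separated on filters, counted by scintillation. DMSO = negative control/baseline; duplicate single-point at 25 uM, then concentration-response follow-up.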
Regarding `CN(C)C(=O)NC1(c2ccccc2)CCN(CCC[C@]2(c3ccc(Cl)c(Cl)c3)CCCN(C(=O)c3ccccc3)C2)CC1`, the call was inactive.
As for `Cc1ccc(-c2cc(C(F)(F)F)nn2-c2ccc(S(N)(=O)=O)cc2)cc1`, the compound was called inactive.
For `CSc1ccc(Oc2ccc(S(N)(=O)=O)cc2CN(C)C)cc1C`, the outcome was inactive.

In the next test the target is Agonist Androgen Response Element (ARE), AR (gene 367) (UniProt P10275). Put plainly: OT_AR_ARELUC_AG_1440: Odyssey Thera (OT) 24-hour CHO-K1 Luciferase Assay for Agonist Androgen Response Element (ARE) (AID 2283379). The procedure, abridged: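 Readout: luciferase bioluminescence from CHO-K1 ARE-luc cells, measured 24 h post-dosing; agonism = increased mean luminescence vs DMSO controls, fitted in positive direction.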
Sequence of Agonist Androgen Response Element (ARE), AR (gene 367) (P10275 whole entry, looked up): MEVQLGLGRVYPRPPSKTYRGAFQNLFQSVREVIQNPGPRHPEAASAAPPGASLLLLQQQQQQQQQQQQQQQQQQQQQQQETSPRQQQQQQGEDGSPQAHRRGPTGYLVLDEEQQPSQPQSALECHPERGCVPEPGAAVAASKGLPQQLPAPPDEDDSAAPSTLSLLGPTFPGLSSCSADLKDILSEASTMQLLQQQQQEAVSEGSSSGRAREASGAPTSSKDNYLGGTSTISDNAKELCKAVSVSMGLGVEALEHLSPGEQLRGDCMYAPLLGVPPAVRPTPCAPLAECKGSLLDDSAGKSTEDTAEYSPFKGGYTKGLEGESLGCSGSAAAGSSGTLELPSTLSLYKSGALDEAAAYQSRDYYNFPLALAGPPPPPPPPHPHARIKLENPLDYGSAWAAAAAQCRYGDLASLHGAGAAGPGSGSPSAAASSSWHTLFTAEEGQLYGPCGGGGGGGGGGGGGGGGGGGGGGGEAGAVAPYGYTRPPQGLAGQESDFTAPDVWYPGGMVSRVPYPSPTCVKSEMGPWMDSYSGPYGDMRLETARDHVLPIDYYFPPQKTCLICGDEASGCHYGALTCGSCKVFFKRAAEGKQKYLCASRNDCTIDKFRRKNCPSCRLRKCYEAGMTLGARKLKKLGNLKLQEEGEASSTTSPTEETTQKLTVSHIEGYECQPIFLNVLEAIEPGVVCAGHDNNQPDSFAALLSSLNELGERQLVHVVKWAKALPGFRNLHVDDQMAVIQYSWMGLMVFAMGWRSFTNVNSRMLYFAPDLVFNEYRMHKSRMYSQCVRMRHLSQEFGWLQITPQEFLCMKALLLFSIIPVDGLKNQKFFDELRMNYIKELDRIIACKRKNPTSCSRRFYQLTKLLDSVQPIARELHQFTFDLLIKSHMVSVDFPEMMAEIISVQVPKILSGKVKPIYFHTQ
Take `Cc1c(C)c2c(c(C)c1O)CCC(C)(COc1ccc(CC3SC(=O)NC3=O)cc1)O2` (stereo unspecified): the result was inactive.
As to `CCN(CC)CCOc1ccc(C(=C(Cl)c2ccccc2)c2ccccc2)cc1`, the compound was classed as inactive.
Consider `CCC(C)N(C)C(=O)c1cc2ccccc2c(-c2ccccc2Cl)n1` (stereo unspecified), for which the compound was called inactive.
For `Cc1ccc(-c2cc(C(F)(F)F)nn2-c2ccc(S(N)(=O)=O)cc2)cc1`, the compound was called inactive.
Still for that read-out and setting: then `CCCCCCCCCC[N+](C)(C)[O-]`, with “inactive”; and `Cc1cc(SC2=C(O)C[C@@](CCc3ccc(N)cc3)(C(C)C)OC2=O)c(C(C)(C)C)cc1CO`, with “inactive”.
Consider `CCOCCOCCO`, for which the compound was classed as inactive.
With `O=C(NS(=O)(=O)/C=C/c1cccs1)c1ccc(F)cc1Br`, the compound was called inactive.
For `CSc1ccc(Oc2ccc(S(N)(=O)=O)cc2CN(C)C)cc1C`, the call was inactive.
In the case of `O=C1OC(c2ccc(O)cc2)(c2ccc(O)cc2)c2ccccc21`, the call was inactive.

Another test addresses Estrogen receptor beta (Homo sapiens) (UniProt Q92731). Put plainly: OT_ER_ERbERb_1440: Odyssey Thera (OT) 24-hour HEK293T Protein-Complementation Assay for Estrogen Receptor-beta/-beta Homodimer (AID 2283380).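 Note: fluorescence gain from ER beta LBD homodimer complementation read by laser scanning cytometry; scored as signal increase over DMSO baseline for both agonists and antagonists.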 The procedure, abridged:
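Fluorescence increase, nuclear for agonists or whole-cell for antagonists, relative to DMSO vehicle, quantified by laser scanning cytometer after fixation and Draq5 staining. Readout from 24 h treatment of HEK293T cells carrying complementation-paired ER beta LBD (aa 310-547).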
Turning to `Cc1c(C)c2c(c(C)c1O)CCC(C)(COc1ccc(CC3SC(=O)NC3=O)cc1)O2` (stereo unspecified), the outcome was inactive.
The same measure, in the same setting: the same measure for `CC(C)NCC(O)c1ccc(O)c(O)c1` (stereo unspecified): “inactive”.
On to `CCN(CC)CCOc1ccc(C(=C(Cl)c2ccccc2)c2ccccc2)cc1`, for which the AC50 was 60.4 nM (active) and 53.3 nM (active) and 30.6 nM (active).
In the case of `CN(C)C(=O)NC1(c2ccccc2)CCN(CCC[C@]2(c3ccc(Cl)c(Cl)c3)CCCN(C(=O)c3ccccc3)C2)CC1`, the compound was classed as inactive.
With `C/C=C/C=C/C(=O)O`, the result was inactive.
Still for that read-out and setting: then `CC(COCC(C)OC(=O)c1ccccc1)OC(=O)c1ccccc1` (stereo unspecified), with “inactive”; and `S=c1[nH]c2ccccc2s1`, with “inactive”.
Same read-out and setting: the same measure for `CCCCC(CC)COP(=O)(OCC(CC)CCCC)OCC(CC)CCCC` (stereo unspecified): “inactive”; for `CCC(C)N(C)C(=O)c1cc2ccccc2c(-c2ccccc2Cl)n1` (stereo unspecified): “inactive”; for `O=C(N[C@@H](c1ccccc1)[C@@H]1CCCCN1)c1cccc(C(F)(F)F)c1Cl`: “inactive”.
The same measure, in the same setting: then `CCCCCCCCCC[N+](C)(C)[O-]`, with “inactive”; and `CN(C)CCCN1c2ccccc2Sc2ccc(Cl)cc21`, with “inactive”.
As for `CO[C@@H]1COCC[C@@H]1N[C@@H]1CC[C@@](C(=O)N2CCc3ncc(C(F)(F)F)cc3C2)(C(C)C)C1`, the outcome was inactive.
Still for that read-out and setting: the same measure for `CCCCCCCCCCCCCCOS(=O)(=O)O`: “inactive”; for `CCc1nc(N)nc(N)c1-c1ccc(Cl)cc1`: “inactive”; for `COc1ccc(OC(F)(F)F)cc1CN[C@H]1CCCN[C@H]1c1ccccc1`: “inactive”.
In the case of `NC(=Nc1ccccc1)Nc1ccccc1`, the result was inactive.
Same read-out and setting: then `CCCCCCC(CCCCCCCCCCC(=O)OCC(COC(C)=O)OC(C)=O)OC(C)=O` (stereo unspecified), with “inactive”; and `CC(C)(O)c1ccc(CNC(=O)c2cccnc2Oc2ccc(F)cc2)cc1`, with “inactive”.
Regarding `O=C(NS(=O)(=O)/C=C/c1cccs1)c1ccc(F)cc1Br`, the outcome was inactive.
As to `CSc1ccc(Oc2ccc(S(N)(=O)=O)cc2CN(C)C)cc1C`, the compound was called inactive.
Consider `O=C1OC(c2ccc(O)cc2)(c2ccc(O)cc2)c2ccccc21`, for which the concentration at half-maximal activity (AC50) was 11.9 µM (active).

The target of a further test is Estrogen receptor (Homo sapiens) (UniProt P03372). Put plainly: OT_ERa_GFPERaERE_0120: Odyssey Thera (OT) 2-hour HeLa Transcription Induction Assay for Estrogen Receptor (AID 2283382). The procedure, abridged:
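Cells (human cervical HeLa) receive compound, incubate 2 hours, then are imaged for fluorescent reporter induction. Images are quantified by high content analysis, and activity is fitted as gain of signal against DMSO.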
Turning to `Cc1c(C)c2c(c(C)c1O)CCC(C)(COc1ccc(CC3SC(=O)NC3=O)cc1)O2` (stereo unspecified), the call was inactive.
As to `CN(C)C(=O)NC1(c2ccccc2)CCN(CCC[C@]2(c3ccc(Cl)c(Cl)c3)CCCN(C(=O)c3ccccc3)C2)CC1`, the result was inactive.
Consider `CCC(C)N(C)C(=O)c1cc2ccccc2c(-c2ccccc2Cl)n1` (stereo unspecified), for which the compound was called inactive.
For `Cc1ccc(-c2cc(C(F)(F)F)nn2-c2ccc(S(N)(=O)=O)cc2)cc1`, the compound was called inactive.
As to `O=C(N[C@@H](c1ccccc1)[C@@H]1CCCCN1)c1cccc(C(F)(F)F)c1Cl`, the outcome was inactive.
Turning to `CCCCCCCCCC[N+](C)(C)[O-]`, the call was inactive.
For the compound `CCCCCCCCCCCCCCOS(=O)(=O)O`, the compound was called inactive.
On to `CCc1nc(N)nc(N)c1-c1ccc(Cl)cc1`, for which the compound was called inactive.
As to `COc1ccc(OC(F)(F)F)cc1CN[C@H]1CCCN[C@H]1c1ccccc1`, the AC50 is 75.7 µM (active).
In the case of `NC(=Nc1ccccc1)Nc1ccccc1`, the compound was classed as inactive.
For the compound `CCCCCCC(CCCCCCCCCCC(=O)OCC(COC(C)=O)OC(C)=O)OC(C)=O` (stereo unspecified), the result was inactive.
On to `O=C(NS(=O)(=O)/C=C/c1cccs1)c1ccc(F)cc1Br`, for which the outcome was inactive.
As to `CSc1ccc(Oc2ccc(S(N)(=O)=O)cc2CN(C)C)cc1C`, the compound was classed as inactive.
